The record followed here is PubChem BioAssay (NCI).

This is part of a sample that, as a whole, favours compounds with a hit. Of some 83,000 tested, about 20% had one in any assay.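 The endpoint reported here, percent growth, reads 100 for growth as untreated, 0 for no net growth and -100 for all cells dead.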 A number with no mark means an inactive call. Activity calls are given as the source filed them. The calls were made as follows: active = growth percent below 10; inactive = the rest.

What all share (test): NCI-60 one-dose screen, 48 h (100 = growth as untreated, 0 = no growth, -100 = all killed)
Common to all, as to details: 10 µM unless noted

The subject of assay [1] is NCI-H23 lung.
Assay [2] deals with NCI-H226 lung.
Assay [3] deals with NCI-H322M lung.
The test system of assay [4] is HOP-62 NSCLC.
Assay [5] has as its system NCI-H460 lung.
The test system of assay [6] is 786-0 renal.
The test system of assay [7] is MDA-MB-231 breast.
Assay [8] relates to SF-268 CNS.
The subject of assay [9] is SF-539 CNS.
Assay [10] concerns M14 melanoma.
Assay [11] deals with U251 CNS.
The test system of assay [12] is PC-3 prostate.
For assay [13], the system named is UACC-62 melanoma.
In assay [14] the test system is SK-MEL-28 melanoma.
The test system of assay [15] is UO-31 renal.
Assay [16] relates to OVCAR-3 ovarian.
Assay [17] relates to SW-620 colon.
Assay [18] deals with MCF7 breast.
For assay [19], the system named is HCT-116 colon.
The test system of assay [20] is KM12 colon.

As to `COc1cc2c(cc1OC)CN(C)C(C)C2` (stereo not given), the growth in assay [1] was 101%; in [2] it was 96.8%; in assay [3], 106%; in assay [4], 92%; in assay [5] it was 106%; in [6], 101%. For the same compound, the growth in assay [7] was 110%; in assay [8] it was 96%; in assay [9] it was 105%; in assay [10], 100%; in assay [11], 101%; in assay [12], 97.4%. Besides, the growth is 89.4% in [13]; 106% in assay [14]; 93% in assay [15]; 113% in assay [16]; 100% in assay [17]; 95.5% in assay [18]. Besides, the growth was 105% in assay [19] and 102% in assay [20].

Regarding `O=C(CI)Nc1ccc(Br)cc1`, the growth was 32% in assay [1]; 69.7% in [2]; 95.4% in assay [3]; -62.7% (active) in assay [4]; 95.3% in assay [5]; 91.3% in [6]. In addition, the growth in assay [7] is 44.2%; in [8], 75.8%; in [9], 95.8%; in [10], 14.1%; in assay [11] it was -18.8% (active); in [12], 87.3%. Also, the growth in [13] was 79.2%; in assay [14], 109%; in assay [15] it was -82.3% (active); in assay [16], -78.7% (active); in assay [17], -86.7% (active); in assay [18], 32.4%. For the same compound, the results for the growth in [19] and in assay [20] were -69.9% (active) and 88.1%, respectively.

For the compound `CCCCN(CCCC)CC(O)c1ccccc1` (stereo not given), the growth in [1] was 100%; in [2], 113%; in assay [3] it was 105%; in [4], 114%; in [5], 110%; in [6], 103%. Further, the growth in assay [7] was 104%; in assay [8] it was 114%; in [9] it was 114%; in assay [10], 100%; in assay [11], 100%; in [12], 111%. The growth in [13] was 105%; in [14] it was 103%; in assay [15] it was 100%; in assay [16], 108%; in assay [17], 102%; in [18], 105%. The results for the growth in [19] and in [20] were 114% and 104%, respectively.
